# Results filed as inconclusive are left out. The source made the active and inactive calls. Calls come from the whole dose curve; as a rule, active = well fitted activation curve with a large enough effect in the signal ratio in the repeat runs (not every such curve was filed as active); inconclusive = weak or mixed curves, or effect the other way; inactive = flat fitted curve, though single readings scatter; the % refers to the signal ratio.
# Experiment: qHTS assay to identify small molecule agonists of the endoplasmic reticulum stress response signaling pathway (AID 1159516)
# Conditions: ESRE-bla HeLa, ER stress beta-lactamase reporter, 5 h; series mostly up to 61 µM
# Outline: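 Read-out is beta-lactamase cleavage of a FRET substrate (405 nm excitation; 460 and 530 nm emissions) in ESRE-bla HeLa cells after a 5 hr compound exposure at 37 C. Substrate incubation ran 2 hr at room temperature.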
row,Structure (SMILES),outcome
1,CCCCCCCCOC(=O)c1ccc(C(=O)OCCCCCCCC)c(C(=O)OCCCCCCCC)c1,inactive
2,N#Cc1ccc(Cl)cc1,inactive
3,CO/C=C(/C(=O)OC)c1ccccc1COc1cccc(C(F)(F)F)n1,inactive
4,CCOc1nc(F)cc2nc(S(=O)(=O)Nc3c(Cl)cccc3Cl)nn12,inactive
5,CC(c1ccc(O)cc1)(c1ccc(O)cc1)c1ccc(O)cc1,inactive
6,C[C@]12CC[C@H]3[C@@H](CCC4=CC(=O)CC[C@@H]43)[C@@H]1CC[C@@H]2OC(=O)CCC1CCCCC1,inactive
7,CN1[C@@H]2CC[C@H]1CC(OC(=O)c1cc(Cl)cc(Cl)c1)C2 (stereo partly specified),inactive
8,COc1cc(Cl)c(OC)cc1Cl,inactive
9,CCOP(=S)(OCC)SCSCC,inactive
10,Cc1c(F)c(F)c(COC(=O)C2C(/C=C(\Cl)C(F)(F)F)C2(C)C)c(F)c1F (stereo unspecified),inactive
11,CC[C@H]1C[C@H]2[C@@H]3CCC4=CC(=O)CC[C@@H]4[C@H]3CC[C@]2(C)[C@H]1O,inactive
12,COC(=O)c1cncn1C(C)c1ccccc1 (stereo unspecified),inactive
13,COc1ccc(-c2ccccc2)cc1NNC(=O)OC(C)C,inactive
14,O=[Se]=O,inactive
15,CCc1ccc(C(=O)NN(C(=O)c2cc(C)cc(C)c2)C(C)(C)C)cc1,inactive
16,COC(=O)C(C)N(C(=O)Cc1ccccc1)c1c(C)cccc1C (stereo unspecified),inactive
17,CC(C)O.CC(C)O.OCCN(CCO)CCO.OCCN(CCO)CCO.[Ti],inactive
18,Cc1ccccc1C(=O)Nc1cccc(OC(C)C)c1,inactive
19,ClCc1cccc(Cl)c1,inactive
20,N#CCC#N,inactive
21,CCOS(C)(=O)=O,inactive
